Calls of active or inactive are those of the source.
How the values were obtained:
[1] = anti-His antibody binders, primary screen, artefact control for SMM control protein annotation, biochemical, small-molecule microarray, 635 nm fluorescence (AID 1128); conditions: anti-His Alexa647 antibody binding, higher = more signal;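 note: score merges feature fluorescence with signal-to-noise for each printed compound spot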
[2] = test system: Human papillomavirus type 1a E7 protein (residues 1-88); assay: HPV1a E7 small-molecule binders, primary screen, biochemical, small-molecule microarray, residues 1-88, 635 nm (AID 1129); conditions: small-molecule microarray binding, fluorescence 635 nm; higher = more signal
[3] = biological target: Focal adhesion kinase 1 (Homo sapiens) (UniProt Q05397); assay: small-molecule microarray binders of FAK, primary screen, biochemical, 635/667 nm fluorescence, BSA, DTT (AID 1130); conditions: PTK2 binding, 635 nm fluorescence, higher = more signal;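 note: composite of spot emission at 667 nm and signal to noise over triplicate slides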
Focal adhesion kinase 1 (Homo sapiens), sequence (Q05397 whole entry, looked up): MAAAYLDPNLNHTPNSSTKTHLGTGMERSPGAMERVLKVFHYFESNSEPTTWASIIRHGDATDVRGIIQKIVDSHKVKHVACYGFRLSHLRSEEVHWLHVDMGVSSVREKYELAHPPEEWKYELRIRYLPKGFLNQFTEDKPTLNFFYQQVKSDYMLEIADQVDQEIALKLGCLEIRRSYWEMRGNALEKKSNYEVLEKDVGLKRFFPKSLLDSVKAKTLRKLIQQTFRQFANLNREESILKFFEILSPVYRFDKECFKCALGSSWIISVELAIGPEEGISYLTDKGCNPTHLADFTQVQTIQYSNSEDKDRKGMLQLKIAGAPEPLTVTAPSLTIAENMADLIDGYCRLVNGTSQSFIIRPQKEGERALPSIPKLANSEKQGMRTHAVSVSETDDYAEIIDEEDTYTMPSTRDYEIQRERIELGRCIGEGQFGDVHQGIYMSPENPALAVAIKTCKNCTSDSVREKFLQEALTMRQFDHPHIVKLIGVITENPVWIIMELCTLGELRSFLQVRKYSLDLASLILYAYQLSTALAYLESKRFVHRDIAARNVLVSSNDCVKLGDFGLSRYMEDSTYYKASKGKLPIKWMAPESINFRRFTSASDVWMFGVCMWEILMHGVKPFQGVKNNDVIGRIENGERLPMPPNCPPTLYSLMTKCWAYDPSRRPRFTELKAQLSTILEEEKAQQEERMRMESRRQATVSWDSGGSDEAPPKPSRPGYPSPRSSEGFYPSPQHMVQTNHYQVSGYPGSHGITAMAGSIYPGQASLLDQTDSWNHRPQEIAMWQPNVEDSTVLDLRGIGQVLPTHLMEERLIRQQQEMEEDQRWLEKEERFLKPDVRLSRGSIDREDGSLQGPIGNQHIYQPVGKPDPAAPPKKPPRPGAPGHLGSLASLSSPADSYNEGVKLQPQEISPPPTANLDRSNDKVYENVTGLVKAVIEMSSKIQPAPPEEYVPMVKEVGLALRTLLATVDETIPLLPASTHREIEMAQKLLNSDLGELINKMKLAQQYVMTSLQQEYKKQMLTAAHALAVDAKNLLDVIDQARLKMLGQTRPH

[4] = test system: Fibrinogen (Alexa647-labelled); assay: fibrinogen binders on compound microarrays, profiling panel, artefact control for SMM control-protein annotation, biochemical, small-molecule microarray, 635/667 nm fluorescence (AID 1131); conditions: fibrinogen-A647 binding fluorescence, higher = more signal;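 note: z-score merges 667 nm fluorescence with per-spot signal-to-noise over triplicate slides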
[5] = biological target: Follistatin (Homo sapiens) (UniProt P19883); assay: follistatin binders on small-molecule microarrays, primary screen, biochemical, small-molecule microarray, 635/667 nm fluorescence (AID 1132); conditions: FST binding, 635 nm fluorescence, higher = more signal
Follistatin (Homo sapiens), sequence (P19883 whole entry, looked up): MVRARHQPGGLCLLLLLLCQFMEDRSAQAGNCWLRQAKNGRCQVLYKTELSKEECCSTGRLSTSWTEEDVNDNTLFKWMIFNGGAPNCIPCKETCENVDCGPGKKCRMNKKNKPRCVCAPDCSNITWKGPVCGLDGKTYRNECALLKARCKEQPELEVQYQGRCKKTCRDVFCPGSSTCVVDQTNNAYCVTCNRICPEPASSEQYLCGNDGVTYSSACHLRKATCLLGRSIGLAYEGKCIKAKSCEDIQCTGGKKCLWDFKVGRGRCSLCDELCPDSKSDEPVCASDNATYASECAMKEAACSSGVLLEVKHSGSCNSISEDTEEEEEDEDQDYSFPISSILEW

[6] = biological target: Fibroblast growth factor 2 (Homo sapiens) (UniProt P09038); assay: FGF2 binders on small-molecule microarrays, primary screen, biochemical, small-molecule microarray, 635/667 nm fluorescence (AID 1133); conditions: small-molecule microarray binding, FGF2, fluorescence 635/667; higher = more signal
Fibroblast growth factor 2 (Homo sapiens), sequence (P09038 whole entry, looked up): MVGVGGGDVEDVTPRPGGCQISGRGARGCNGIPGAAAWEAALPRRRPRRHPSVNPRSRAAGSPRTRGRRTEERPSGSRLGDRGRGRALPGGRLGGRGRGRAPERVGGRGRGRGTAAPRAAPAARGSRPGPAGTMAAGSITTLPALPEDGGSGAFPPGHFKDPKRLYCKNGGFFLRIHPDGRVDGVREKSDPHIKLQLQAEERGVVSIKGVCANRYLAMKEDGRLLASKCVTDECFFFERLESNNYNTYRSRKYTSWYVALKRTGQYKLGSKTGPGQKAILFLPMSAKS

[7] = mitochondrial membrane potential change in A549 cells, profiling panel, cell-based, JC-1 fluorescence, basal, 24 h, 100 nL (AID 1138); conditions: higher = more signal;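 note: A549 lung adenocarcinoma cells under basal conditions with no added stimulus; test concentration not given here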
[8] = test system: Lefty1; assay: Lefty1 binders on small-molecule microarrays, primary screen, biochemical, small-molecule microarray, 635/667 nm fluorescence (AID 1139); conditions: small-molecule microarray binding, fluorescence 635/667; higher = more signal
[9] = test system: wheat germ agglutinin (Triticum aestivum), Alexa647-labelled; assay: wheat germ agglutinin binders on compound microarrays, profiling panel, artefact control for SMM control-protein annotation, biochemical, small-molecule microarray, 635/667 nm fluorescence (AID 1140); conditions: WGA-A647 binding, 635 nm fluorescence, higher = more signal;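 note: score merges 667 nm feature emission with signal to noise over triplicate slides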
[10] = biological target: Luciferin 4-monooxygenase (Photinus pyralis) (UniProt P08659); assay: firefly luciferase enzyme inhibitors, primary screen, biochemical, luminescence, purified enzyme, 2006 set (AID 1141); conditions: SteadyGlo luminescence, 30 min, higher = more signal, called active from +8 up or from −8 down;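 note: cell-free assay with purified firefly luciferase at 100 ng per well in PBS; test concentration not given here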
Luciferin 4-monooxygenase (Photinus pyralis), sequence (P08659 whole entry, looked up): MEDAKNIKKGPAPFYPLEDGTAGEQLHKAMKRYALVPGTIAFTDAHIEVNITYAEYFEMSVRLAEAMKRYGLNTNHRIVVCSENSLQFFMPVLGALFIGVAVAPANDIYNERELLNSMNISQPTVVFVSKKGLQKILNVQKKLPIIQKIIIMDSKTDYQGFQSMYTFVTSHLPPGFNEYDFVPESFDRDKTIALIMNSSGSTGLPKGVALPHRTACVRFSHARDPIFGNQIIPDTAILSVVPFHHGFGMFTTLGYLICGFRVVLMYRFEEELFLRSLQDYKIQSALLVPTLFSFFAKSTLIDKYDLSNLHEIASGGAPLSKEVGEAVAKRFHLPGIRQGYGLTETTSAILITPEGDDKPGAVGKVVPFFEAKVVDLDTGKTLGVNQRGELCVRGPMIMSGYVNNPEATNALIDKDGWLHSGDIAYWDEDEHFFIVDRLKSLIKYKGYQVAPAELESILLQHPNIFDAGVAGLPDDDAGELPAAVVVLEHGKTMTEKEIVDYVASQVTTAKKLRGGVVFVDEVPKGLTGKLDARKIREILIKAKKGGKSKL

Row | Compound | composite z-score [1] | composite z-score [2] | composite z-score [3] | composite z-score [4] | composite z-score [5] | composite z-score [6] | z-score [7] | composite z-score [8] | composite z-score [9] | z-score [10]
1 | CCOC(=O)C[C@H]1[C@H](OC(=O)c2cc3ccccc3oc2=O)[C@@H](NC(=O)Cc2ccc(OC)cc2)c2cc(OCCCO)ccc2N1C(=O)c1ccccc1 | -0.0228 | 0.376 | -0.0962 | 0.367 | 0.371 | 0.382 | -1.01 | 0.248 | 0.318 | 0.589 (inactive)
2 | C=CCNC(=O)[C@@H]1[C@H]2C(=O)O[C@H](c3ccccc3)[C@H](c3ccccc3)N2[C@H](c2ccc(OCCO)cc2)[C@@]12C(=O)Nc1ccc(C#CCCO)cc12 | 2.72 | 1.19 | 1.17 | 0.979 | 1.16 | 1.68 | 0.103 | 1.52 | 0.687 | -0.947 (inactive)
3 | CC(C)C(CO)N1C(=O)[C@@H]2[C@H]3C(=O)OCC=C[C@H]3OC23C=CCN(C(C)C)C(=O)[C@@H]13 (stereo not given in full) | 0.443 | -0.349 | 0.0732 | -0.841 | 0.405 | -0.501 | -0.654 | 0.433 | -0.131 | 0.316 (inactive)
4 | Cc1ccc(S[C@]2(C(=O)NC3CC3)CC(=O)N(C3Cc4ccccc4C3)[C@@H]2c2ccc(CO)cc2)cc1 | -0.172 | 0.445 | 0.0342 | -0.424 | -0.584 | -0.3 | 2.42 | -1.35 | -0.0705 | -1.28 (inactive)
5 | C=C(CCCC)C(=O)CC[C@@H](OC(=O)c1cccnc1)c1ccc(CO)o1 | 1.18 | 1 | -0.338 | 0.947 | 1.25 | 1.47 | -0.627 | 1.36 | 0.828 | -2.32 (inactive)
6 | COCCOC(=O)N1C(=O)[C@@]2(c3cc(C#CC4=CCCCC4)ccc31)[C@H](C(=O)Nc1nc3ccccc3s1)[C@H]1C(=O)O[C@H](c3ccccc3)[C@H](c3ccccc3)N1[C@@H]2c1ccccc1OCCO | 0.772 | 1.19 | 2.14 | 0.766 | 1.38 | 0.946 | -2.18 | 1.21 | 0.845 | -1.88 (inactive)
7 | CCCCC(O)C1C=CC2C(=O)N(c3ccccc3)C(=O)C2N1Nc1ccccc1F (stereo not given) | 1.35 | 1.11 | 0.527 | 0.924 | 0.347 | -0.563 | 0.354 | -0.0785 | 1.2 | 0.247 (inactive)
8 | O=C1OCC=C[C@H]2OC34C=CCN(CCN5CCOCC5)C(=O)[C@H]3N(CCCO)C(=O)[C@@H]4[C@@H]12 (stereo not given in full) | 0.314 | 0.323 | 0.574 | 0.38 | 0.216 | -0.344 | -0.798 | 0.606 | 0.114 | -0.206 (inactive)
9 | C[N+](C)(C)CCCCNC(=O)[C@H]1C[C@H]2C(=O)N[C@@H](Cc3ccccc3)C(=O)N2[C@H]1c1ccc(O)cc1 | 1.94 | -0.304 | -0.452 | 0.451 | 1.34 | 0.971 | 0.079 | 0.985 | 0.496 | -1.27 (inactive)
10 | COC(=O)[C@@]1(Cc2ccccc2)[C@H]2c3cc(C(=O)N4CCCC4)n(CC4CC4)c3C[C@H]2CN1C(=O)c1ccccc1 | 1.13 | 1.2 | 0.885 | 0.643 | 0.76 | -0.031 | -0.641 | 0.206 | 0.847 | 1.42 (inactive)
11 | C=C(C)C1C(=C)CN([C@H](CO)c2ccccc2)C1=O (stereo not given in full) | 0.0639 | -0.534 | -0.521 | -0.0803 | 0.189 | -0.158 | -0.647 | 0.587 | -0.187 | 1.01 (inactive)
12 | C=CCNC(=O)[C@H]1[C@@H]2C(=O)O[C@@H](c3ccccc3)[C@@H](c3ccccc3)N2[C@@H](c2ccccc2OCCO)[C@]12C(=O)Nc1ccc(C#CC3=CCCCC3)cc12 | 0.971 | 1.17 | 0.26 | 0.783 | 1.16 | 1.21 | -0.856 | 0.681 | 0.394 | -1.19 (inactive)
13 | C=CCC(OC(C)=O)[C@@H]1[C@@H](N(Cc2ccc(-c3ccccc3)cc2)C(=O)Cc2ccc(F)cc2)c2cc(OCCCO)ccc2N1C(=O)c1ccc(-c2ccccc2)cc1 (stereo not given in full) | -0.414 | -1.03 | -0.0744 | 0.259 | 0.267 | -0.297 | 0.796 | -0.0123 | -0.217 | 1.03 (inactive)
14 | COc1ccc(COC2OC[C@]3(C)[C@H]4C5=C(CN3C(=O)OC(C)(C)C)[C@H](C)C(CO)C(CO)C5CC[C@@H]24)cc1 (stereo not given in full) | 1.08 | 1.19 | 0.649 | 0.968 | 0.535 | -1.03 | 0.323 | -0.209 | 0.831 | 1.52 (inactive)
15 | [N-]=[N+]=Nc1ccccc1C[C@]1(C(N)=O)N=C(c2ccc(OCCCO)cc2)O[C@H]1c1ccccc1 | 2.45 | 1.2 | -0.155 | 1.01 | 0.371 | -0.768 | 0.518 | -0.364 | 1.23 | -1.53 (inactive)
16 | C=CCOC(=O)[C@@H]1[C@H]2C(=O)O[C@H](c3ccccc3)[C@H](c3ccccc3)N2[C@H](c2ccc(OCCOC(=O)[C@@H]3C[C@@H]4C(=O)N[C@@H](Cc5ccccc5)C(=O)N4[C@@H]3c3ccc(O)cc3)cc2)[C@@]12C(=O)Nc1ccc(I)cc12 | 1.11 | 0.947 | 0.375 | 0.799 | 1.41 | 1.61 | -1.53 | 1.41 | 0.844 | 0.304 (inactive)

Row | Compound | composite z-score [1] | composite z-score [2] | composite z-score [3] | composite z-score [4] | composite z-score [5] | composite z-score [6] | z-score [7] | composite z-score [8] | composite z-score [9] | z-score [10]
17 | COC(=O)[C@@]1(Cc2ccc(OC)cc2)[C@H]2c3cc(C(=O)N(C)C)n(Cc4cccc5ccccc45)c3C[C@H]2CN1C(=O)c1ccccc1 | 1.54 | 1.26 | 0.306 | 1.02 | 0.202 | -0.225 | -0.78 | 0.566 | 1.03 | 0.629 (inactive)
18 | C=CC[C@@]1(C(=O)N(C)C)N=C(c2ccc(OCCCO)cc2)O[C@@H]1c1ccccc1N=[N+]=[N-] | 3.01 | 1.22 | 0.489 | 0.776 | 1.28 | 0.26 | 0.857 | 0.406 | 1.33 | -9.07 (active)
19 | CN1C(=O)C2C=CC(C(O)c3ccc(I)cc3)N(N3CCCCC3)C2C1=O (stereo not given) | 1.09 | 1.21 | 0.578 | 0.924 | 1.24 | -0.148 | 0.158 | 0.459 | 1.2 | -1.05 (inactive)
20 | COCCCN1C(=O)[C@@]2(Cc3ccccc31)c1ccccc1C(=O)N(Cc1ccccc1C(F)(F)F)[C@H]2c1ccc(CO)cc1 | -0.169 | 0.439 | 0.521 | -0.371 | 1.26 | 1.14 | 0.317 | 0.469 | 0.101 | -0.259 (inactive)
21 | O=C1OCCC=C[C@H]2OC34C=CCN(CCN5CCOCC5)C(=O)[C@H]3N(CCCCCCO)C(=O)[C@@H]4C12 (stereo not given in full) | 0.626 | -0.525 | 0.604 | -1 | -0.061 | -0.486 | 0.884 | 0.0839 | -0.255 | -0.892 (inactive)
22 | CCCCc1cn(C[C@H](Cc2ccccc2)NC(=O)N[C@H](CO)CCc2oc(C(C)=O)c(C(=O)OC)c2C(=O)OC)nn1 | 0.97 | 1.2 | 0.54 | 0.921 | 1.18 | 0.866 | -0.419 | 1.16 | 0.445 | 1.29 (inactive)
23 | C=CC[C@]1(C(=O)NCCCOC)N=C(c2ccc(OCCCO)cc2)O[C@H]1c1ccccc1N=[N+]=[N-] | 2.54 | 1.22 | 0.143 | 0.967 | 1.26 | 1.28 | 0.688 | -0.397 | 0.542 | -8.19 (active)
24 | C=CCC(OC(C)=O)[C@@H]1[C@@H](N(Cc2ccc(-c3cccc(C(F)(F)F)c3)o2)C(=O)c2ccc(-c3ccccc3)cc2)c2cc(OCCCO)ccc2N1C(=O)c1ccc(-c2ccccc2)cc1 (stereo not given in full) | -0.674 | -0.714 | -0.045 | -0.557 | 0.47 | -0.0003 | 0.872 | 0.164 | -0.0266 | -0.277 (inactive)
25 | CCOC(=O)[C@H]1C/C=C/C[C@H](C(=O)OCC)C(=O)O[C@H]2[C@@H](OC)O[C@H](CO)[C@@H](OC(=O)Nc3ccc(C#N)cc3)[C@@H]2OC1=O | 0.514 | 0.45 | 0.499 | -0.274 | 0.336 | 0.121 | -1.92 | 0.519 | 0.852 | 0.215 (inactive)
26 | COc1ccc(C#Cc2ccc3c(c2)[C@]2(C(=O)N3)[C@H](c3ccccc3OCCO)N3[C@H](c4ccccc4)[C@H](c4ccccc4)OC(=O)[C@H]3[C@@H]2C(=O)O)cc1 | 1.61 | 1.22 | 0.191 | 0.951 | 0.694 | 0.314 | -2.59 | 1.15 | 1.28 | -3.9 (inactive)
27 | CN1C(=O)[C@]2(Cc3ccccc3)N=C(c3ccc(OCCCO)cc3)O[C@@H]2c2ccccc21 | 0.0581 | 1.2 | 1.07 | 0.775 | 1.3 | 1.8 | -0.00476 | 0.201 | 0.831 | -4.06 (inactive)
28 | COc1ccc(CCNC(=O)[C@@]2(C)c3ccccc3C(=O)N(Cc3cc(F)cc(C(F)(F)F)c3)[C@H]2c2ccc(CO)cc2)cc1 | 0.421 | 0.682 | 0.212 | 0.0066 | 0.179 | 0.132 | -0.233 | -0.953 | 0.606 | -0.947 (inactive)
29 | COc1ccc(C(O)C2C=CC3C(=O)NC(=O)C3N2Nc2ccccn2)cc1 (stereo not given) | 0.246 | 0.178 | -0.235 | 0.055 | 0.198 | 0.338 | -0.0269 | 0.513 | 0.899 | -1.99 (inactive)
30 | CC(C)OC(=O)C=C1C[C@@H](c2ccccc2C(F)(F)F)O[C@@H](c2ccccc2C(F)(F)F)O1 | 0.209 | 0.737 | 0.554 | 0.183 | -0.0154 | 0.179 | 1.81 | 0.109 | 0.127 | 0.464 (inactive)
31 | O=C1c2ccccc2[C@@]2(Cc3ccccc3N(CCN3CCOCC3)C2=O)[C@H](c2ccc(CO)cc2)N1Cc1ccccc1 | -0.784 | -0.689 | 0.352 | -0.523 | 0.0312 | -0.253 | 0.202 | -0.0729 | -0.304 | 1.01 (inactive)
32 | C=C(CCCC)C(=O)CC[C@H](OC(C)=O)c1cccc(OCCO)c1 | -0.393 | -0.755 | 0.5 | -1.29 | -0.732 | -0.546 | -0.299 | -0.492 | -0.881 | 0.0336 (inactive)

Reference: PubChem BioAssay
